Assay results reported in PubChem BioAssay (Tox21).
Where “and” joins values, the source holds several entries; their conditions need not be identical. Identical values can stand only once. Records with an inconclusive call do not appear. Where a call stands in place of a potency, no number is given. Some compounds were tested as several samples or in several runs, with calls that do not always agree. Calls of active or inactive are those of the source. Unless noted, the call rests on the fitted dose curve; in most records, active means well fitted curve in the direction sought with a large enough effect in the repeat runs; inconclusive means weak or mixed curves; inactive means no such curve, though single readings can be large; an effect the other way counts as inactive or inconclusive.

What was measured:
[1] = qHTS assay to identify small molecule antagonists of the glucocorticoid receptor (GR) signaling pathway - cell viability counter screen (AID 720693); further: nearly all actives have a fitted effect of over 55% in size
[2] = qHTS assay for identifying genotoxic compounds that show differential cytotoxicity against isogenic chicken DT40 cell lines with known DNA damage response pathways - wild type cell line (AID 743012); further: nearly all actives have a fitted effect of over 60% in size; further: potency means the concentration at half of the fitted maximal effect
How it was run: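 Wild-type DT40 cells (300/well) exposed to compounds for 40 hours at 37 C/5% CO2. Viability read by CellTiter-Glo luminescence after 30 min at room temperature.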

[3] = qHTS assay for identifying genotoxic compounds that show differential cytotoxicity against isogenic chicken DT40 cell lines with known DNA damage response pathways - Rev3 mutant cell line (AID 743014); further: nearly all actives have a fitted effect of over 55% in size; further: potency means the concentration at half of the fitted maximal effect
[4] = qHTS assay for identifying genotoxic compounds that show differential cytotoxicity against isogenic chicken DT40 cell lines with known DNA damage response pathways - Rad54/Ku70 mutant cell line (AID 743015); further: nearly all actives have a fitted effect of over 60% in size; further: potency means the concentration at half of the fitted maximal effect
[5] = qHTS assay to identify small molecule antagonists of the androgen receptor (AR) signaling pathway - cell viability counter screen (AID 743033; further: nearly all actives have a fitted effect of over 45% in size; further: potency means the concentration at half of the fitted maximal effect)
[6] = qHTS assay to identify small molecule antagonists of the androgen receptor (AR) signaling pathway using the MDA cell line - cell viability counter screen (AID 743041; further: nearly all actives have a fitted effect of over 45% in size)
How it was run: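 Viability counter screen run alongside the AR antagonist reporter: cells seeded 5 h before compound, R1881 added, 16 h incubation at 37C without CO2, fluorescent CellTiter-Fluor signal quantified.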

[7] = qHTS assay to identify small molecule antagonists of the thyroid receptor (TR) signaling pathway - cell viability counter screen (AID 743064); further: nearly all actives have a fitted effect of over 50% in size; further: potency means the concentration at half of the fitted maximal effect
How it was run: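 Counter screen for cytotoxicity: compound plus T3 (1 nM final) on GH3.TRE-Luc cells, 23.5 h at 37 °C, then fluorescence viability readout with CellTiter-Fluor.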

[8] = qHTS assay to identify small molecule antagonists of the thyroid receptor (TR) signaling pathway (AID 743065); further: nearly all actives have a fitted effect of over 55% in size; further: potency means the concentration at half of the fitted maximal effect
How it was run: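 GH3.TRE-Luc rat pituitary cells carrying two TR response elements driving luciferase were plated for 4 h, given compound plus 1 nM T3 (final), and incubated 23.5 h at 37 C. ONE-Glo luminescence measured reporter inhibition; CellTiter-Fluor fluorescence tracked cytotoxicity.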

[9] = tested on: thyroid hormone receptor (rat, GH3 cells); assay: qHTS assay to identify small molecule agonists of the thyroid receptor (TR) signaling pathway (AID 743066; calls by dose curve)
[10] = target: Estrogen receptor (Homo sapiens) (UniProt P03372); assay: qHTS assay to identify small molecule antagonists of the estrogen receptor alpha (ER-alpha) signaling pathway (AID 743069; active means well fitted curve in the direction sought with a large enough effect in the signal ratio in the repeat runs, not every such curve was filed as active; the % refers to the signal ratio)
Estrogen receptor (Homo sapiens), sequence (P03372 whole entry, looked up): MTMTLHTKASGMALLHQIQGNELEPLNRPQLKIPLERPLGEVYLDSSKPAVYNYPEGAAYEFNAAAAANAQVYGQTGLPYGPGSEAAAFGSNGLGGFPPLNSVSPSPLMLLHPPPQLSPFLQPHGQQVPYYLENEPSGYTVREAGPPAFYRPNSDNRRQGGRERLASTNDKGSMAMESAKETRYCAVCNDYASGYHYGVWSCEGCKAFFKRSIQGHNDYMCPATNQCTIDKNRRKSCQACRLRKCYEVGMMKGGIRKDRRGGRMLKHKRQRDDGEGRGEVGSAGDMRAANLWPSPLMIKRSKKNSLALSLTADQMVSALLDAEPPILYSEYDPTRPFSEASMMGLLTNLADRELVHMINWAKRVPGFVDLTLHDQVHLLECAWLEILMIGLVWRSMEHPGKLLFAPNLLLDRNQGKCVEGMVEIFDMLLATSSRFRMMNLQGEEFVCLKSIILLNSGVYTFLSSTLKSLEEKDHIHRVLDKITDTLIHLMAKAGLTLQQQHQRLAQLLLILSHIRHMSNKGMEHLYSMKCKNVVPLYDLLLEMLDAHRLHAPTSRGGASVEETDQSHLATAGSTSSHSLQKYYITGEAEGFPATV
How it was run: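 Estradiol-stimulated ER-alpha-UAS-bla HEK293 cells, 18 hr compound exposure at 37C. LiveBLAzer B/G substrate, 2 hr RT, fluorescence read.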

[11] = qHTS assay to identify small molecule antagonists of the estrogen receptor alpha (ER-alpha) signaling pathway - cell viability counter screen (AID 743074; calls by dose curve;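 further: HEK293 cells carrying ER-alpha-UAS-bla reporter stimulated with 17beta-estradiol; nearly all actives have a fitted effect of over 45% in size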)
[12] = target: Estrogen receptor (Homo sapiens) (UniProt P03372); assay: qHTS assay to identify small molecule agonists of the estrogen receptor alpha (ER-alpha) signaling pathway (AID 743075; calls by dose curve;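 further: HEK293 GripTite cells with ER-alpha and UAS-driven beta-lactamase reporter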)
[13] = target: Estrogen receptor (Homo sapiens) (UniProt P03372); assay: qHTS assay to identify small molecule agonists of the estrogen receptor alpha (ER-alpha) signaling pathway using the BG1 cell line (AID 743079); further: nearly all actives have a fitted effect of over 20% in size; further: potency means the concentration at half of the fitted maximal effect
[14] = qHTS assay to identify small molecule antagonists of the estrogen receptor alpha (ER-alpha) signaling pathway using the BG1 cell line - cell viability counter screen (AID 743081);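 further: compound given together with 17beta-estradiol as the ER stimulus; series mostly up to about 70 µM; nearly all actives have a fitted effect of over 45% in size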
Aromatase (Homo sapiens) = Aromatase (Homo sapiens) (UniProt P11511); assay: qHTS assay to identify aromatase inhibitors (AID 743083); further: nearly all actives have a fitted effect of over 55% in size; further: potency means the concentration at half of the fitted maximal effect
Aromatase (Homo sapiens), sequence (P11511 whole entry, looked up): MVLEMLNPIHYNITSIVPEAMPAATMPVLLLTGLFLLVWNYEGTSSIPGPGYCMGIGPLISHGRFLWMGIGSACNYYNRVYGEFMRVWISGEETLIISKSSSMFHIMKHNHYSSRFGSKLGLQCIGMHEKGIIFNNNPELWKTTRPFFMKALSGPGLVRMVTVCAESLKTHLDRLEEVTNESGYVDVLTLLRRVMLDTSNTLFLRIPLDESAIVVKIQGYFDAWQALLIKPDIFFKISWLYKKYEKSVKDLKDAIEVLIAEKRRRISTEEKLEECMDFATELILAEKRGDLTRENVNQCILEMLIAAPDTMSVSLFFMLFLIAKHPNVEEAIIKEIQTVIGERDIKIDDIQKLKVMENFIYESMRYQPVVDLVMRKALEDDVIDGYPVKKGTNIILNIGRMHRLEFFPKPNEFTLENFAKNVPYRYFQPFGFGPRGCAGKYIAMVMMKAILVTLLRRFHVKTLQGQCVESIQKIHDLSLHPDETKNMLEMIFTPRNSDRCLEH

[15] = target: Androgen receptor (Homo sapiens) (UniProt P10275); assay: qHTS assay to identify small molecule antagonists of the androgen receptor (AR) signaling pathway (AID 743035; active means well fitted inhibition curve with a large enough effect in the signal ratio in the repeat runs, not every such curve was filed as active; the % refers to the signal ratio)
Androgen receptor (Homo sapiens), sequence (P10275 whole entry, looked up): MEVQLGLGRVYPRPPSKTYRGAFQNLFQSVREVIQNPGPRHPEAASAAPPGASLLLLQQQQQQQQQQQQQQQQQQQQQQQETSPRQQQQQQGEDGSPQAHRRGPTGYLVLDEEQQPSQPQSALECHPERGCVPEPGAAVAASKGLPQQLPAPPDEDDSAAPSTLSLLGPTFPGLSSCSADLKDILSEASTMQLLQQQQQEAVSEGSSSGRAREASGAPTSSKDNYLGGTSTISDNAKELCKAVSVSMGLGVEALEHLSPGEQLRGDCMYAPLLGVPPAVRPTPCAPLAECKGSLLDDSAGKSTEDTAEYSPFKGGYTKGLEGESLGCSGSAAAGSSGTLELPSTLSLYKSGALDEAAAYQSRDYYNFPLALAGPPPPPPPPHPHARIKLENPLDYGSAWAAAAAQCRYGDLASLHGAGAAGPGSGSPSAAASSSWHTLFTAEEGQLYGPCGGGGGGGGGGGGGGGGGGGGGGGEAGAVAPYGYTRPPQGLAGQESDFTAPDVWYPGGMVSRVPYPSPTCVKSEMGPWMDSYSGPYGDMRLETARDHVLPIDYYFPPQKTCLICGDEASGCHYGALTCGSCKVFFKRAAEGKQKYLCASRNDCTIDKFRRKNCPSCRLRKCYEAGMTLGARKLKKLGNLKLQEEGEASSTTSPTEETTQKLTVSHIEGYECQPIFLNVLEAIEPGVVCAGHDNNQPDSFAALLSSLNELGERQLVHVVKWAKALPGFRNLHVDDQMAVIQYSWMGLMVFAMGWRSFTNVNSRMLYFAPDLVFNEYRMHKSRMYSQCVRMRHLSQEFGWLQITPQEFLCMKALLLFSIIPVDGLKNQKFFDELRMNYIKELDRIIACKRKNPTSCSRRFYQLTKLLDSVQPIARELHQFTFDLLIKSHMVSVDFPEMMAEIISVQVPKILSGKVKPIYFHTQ
How it was run: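 HEK293 cells stably carrying UAS-beta-lactamase reporter, 2,000/well, given compounds plus R1881 agonist and incubated 16 h at 37C. LiveBLAzer B/G FRET substrate then added for 2 h at room temperature before fluorescence reading.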

[16] = target: Androgen receptor (Homo sapiens) (UniProt P10275); assay: qHTS assay to identify small molecule agonists of the androgen receptor (AR) signaling pathway (AID 743036; active means well fitted activation curve with a large enough effect in the signal ratio in the repeat runs, with a control signal flat, not every such curve was filed as active; the % refers to the signal ratio; further: potency means the concentration at half of the fitted maximal effect)
How it was run: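 In this Tox21 qHTS, 2,000 HEK293 AR-bla cells per well were incubated with compounds for 16 h at 37C and 5% CO2. Fluorescence intensity was recorded 2 h after adding LiveBLAzer B/G FRET substrate at room temperature.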

[17] = target: Androgen receptor (Homo sapiens) (UniProt P10275); assay: qHTS assay to identify small molecule agonists of the androgen receptor (AR) signaling pathway using the MDA cell line (AID 743040; further: nearly all actives have a fitted effect of over 20% in size; further: potency means the concentration at half of the fitted maximal effect)
How it was run: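 Luminescence from ONE-Glo, read after 30 min at room temperature, reflects MMTV-driven luciferase in MDA-kb2 cells (AR- and GR-responsive). Treatment lasted 16 h at 37C, 0% CO2.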

[18] = target: Androgen receptor (Homo sapiens) (UniProt P10275); assay: qHTS assay to identify small molecule antagonists of the androgen receptor (AR) signaling pathway using the MDA cell line (AID 743042; further: nearly all actives have a fitted effect of over 55% in size)
How it was run: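 MDA-kb2 cells (human breast carcinoma, stably carrying an MMTV-luciferase reporter responsive to AR and GR) were plated at 3,000 cells/well and preincubated 5 hr at 37C, then given compound plus R1881 agonist for 16 h. ONE-Glo luminescence was read.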

[19] = qHTS assay to identify small molecule antagonists of the estrogen receptor alpha (ER-alpha) signaling pathway using the BG1 cell line (AID 743080; calls by dose curve;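 further: BG1 cells stimulated with 17beta-estradiol alongside compound; series mostly up to about 70 µM; nearly all actives have a fitted effect of over 25% in size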)
How it was run: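 Quantitative HTS on the Tox21 10K library: BG1 cells with endogenous ER-alpha and ERE-luciferase reporter, 17beta-estradiol stimulation, 21.5 h compound exposure, luminescence endpoint with parallel fluorescence cytotoxicity counter-read.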

| SMILES | outcome [1] | Potency [2] | Potency [3] | Potency [4] | Potency [5] | Potency [6] | Potency [7] | Potency [8] | Potency [9] | Potency [10] | outcome [11] | Potency [12] | Potency [13] | Potency [14] | Potency (Aromatase (Homo sapiens)) | outcome [15] | Potency [16] | Potency [17] | outcome [18] | Potency [19] |
| --- | --- | --- | --- | --- | --- | --- | --- | --- | --- | --- | --- | --- | --- | --- | --- | --- | --- | --- | --- | --- |
| CCOC(=O)NNc1nncc2ccccc12 | inactive | inactive | inactive | inactive | inactive | inactive | inactive | inactive | inactive | inactive | inactive | inactive | inactive | inactive | inactive |  |  |  |  |  |
| Oc1cccc2ccccc12 | inactive | inactive | inactive | inactive | inactive | inactive | inactive | inactive | inactive |  | inactive |  |  | inactive |  |  |  |  |  |  |
| COS(C)(=O)=O | inactive | inactive | inactive | inactive | inactive | inactive | inactive | inactive | inactive | inactive | inactive | inactive | inactive | inactive | inactive |  |  |  |  |  |
| c1ccc(OCCOc2ccccc2)cc1 | inactive | inactive | inactive | inactive | inactive | inactive | inactive | inactive | inactive | inactive | inactive | inactive | 61.1 µM (active) and 54.5 µM (active) | inactive | inactive |  |  |  |  |  |
| C[Si](O[Si](C)(C)C)O[Si](C)(C)C | inactive | inactive | inactive | inactive | inactive | inactive | inactive | inactive | inactive |  | inactive |  |  | inactive | inactive | inactive | inactive | inactive | inactive |  |
| C[C@H]1C[C@@H]2[C@H]([C@@H](O)C[C@@]3(C)[C@H]2CC[C@]3(O)C(=O)CO)[C@@]2(C)C=CC(=O)C=C12 | inactive | inactive | inactive | inactive | inactive | inactive | inactive | inactive | inactive |  | inactive |  |  | inactive | inactive |  | 32.3 nM (active) and 49 nM (active) | 50.7 nM (active) and 38.6 nM (active) | inactive |  |
| C#CCN(C)Cc1ccccc1 | inactive | inactive | inactive | inactive | inactive | inactive | inactive | inactive | inactive | inactive | inactive | inactive | inactive | inactive | inactive |  |  |  |  | inactive |
| CC[C@H](C)C(=O)O[C@H]1C[C@@H](C)C=C2C=C[C@H](C)[C@H](CC[C@@H]3C[C@@H](O)CC(=O)O3)[C@H]21 | inactive | 53.1 nM (active) and 5.52 µM (active) and 682 nM (active) | 8.4 nM (active) and 391 nM (active) and 3.8 nM (active) | 53.1 nM (active) and 2.77 µM (active) and 136 nM (active) | 31.3 µM (active) and inactive | inactive | 62 µM (active) and 60.8 µM (active) | 62 µM (active) and 54.2 µM (active) | inactive | inactive | inactive | inactive | inactive | inactive | 11.9 µM (active) and 34.9 µM (active) and 27.2 µM (active) |  |  |  |  |  |
| CC(=O)c1ccccc1 | inactive | inactive | inactive | inactive | inactive | inactive | inactive | inactive | inactive | inactive | inactive | inactive | inactive | inactive | inactive |  |  |  |  |  |
| O=S(=O)(O)c1ccc2ccccc2c1 | inactive | inactive and 54.6 µM (active) | inactive and 43.4 µM (active) | inactive and 54.6 µM (active) | inactive | inactive | inactive | inactive | inactive | inactive | inactive | inactive | inactive | inactive | inactive |  |  |  |  | inactive |
| CCCCCOC(C)=O | inactive | inactive | inactive and 68.6 µM (active) | inactive | inactive | inactive | inactive | inactive | inactive | inactive | inactive | inactive | inactive | inactive | inactive |  |  |  |  |  |
| CCCCN(CCCC)CCCC | inactive | inactive | inactive | inactive | inactive | inactive | inactive | inactive | inactive | inactive | inactive | inactive | inactive | inactive | inactive |  |  |  |  |  |
| CC(=O)CC(=O)Nc1ccccc1C | inactive | inactive | inactive | inactive | inactive | inactive | inactive | inactive | inactive | inactive | inactive | inactive | inactive | inactive | inactive |  |  |  |  |  |
| CN(C)CCCN | inactive | inactive | inactive | inactive | inactive | inactive | inactive | inactive | inactive | inactive | inactive | inactive | inactive | inactive | inactive |  |  |  |  |  |
| CCC(O)OCCCOC (configuration not stated) | inactive | inactive | inactive | inactive | inactive | inactive | inactive | inactive | inactive |  | inactive |  |  | inactive | inactive |  |  |  |  |  |
| CC(=O)OCC(=O)[C@@]12N=C(C)O[C@@H]1C[C@H]1[C@@H]3CCC4=CC(=O)C=C[C@]4(C)[C@H]3[C@@H](O)C[C@@]12C | inactive | inactive | inactive | inactive | inactive | inactive | inactive | inactive | inactive |  | inactive | inactive | 16.8 µM (active) | inactive | inactive |  |  |  |  |  |
| O=C1CCC(N2C(=O)c3ccccc3C2=O)C(=O)N1 (configuration not stated) | inactive | inactive | inactive | inactive | inactive | inactive | inactive | inactive | inactive |  | inactive |  |  | inactive | inactive |  |  |  |  |  |
